Measured values taken from PubChem BioAssay (Tox21).
Records with an inconclusive call do not appear. Active and inactive are the calls of the source. Unless noted, the call rests on the fitted dose curve; in most records, active means well fitted curve in the direction sought with a large enough effect in the repeat runs; inconclusive means weak or mixed curves; inactive means no such curve, though single readings can be large; an effect the other way counts as inactive or inconclusive.

Key:
[1] = qHTS assay to identify small molecule agonists of the RXR signaling pathway - cell viability counter screen (AID 1159529); further: nearly all actives have a fitted effect of over 50% in size
Procedure, shortened: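 RXR-alpha-UAS-bla HEK 293T cells in medium with 2% charcoal-stripped FBS were pre-incubated 5 hr, then compound-treated 16 hr at 37 C. Viability was read by CellTiter-Glo luminescence in the same wells as the beta-lactamase assay, with tetraoctyl ammonium bromide as positive control.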

[2] = qHTS assay to identify small molecule antagonists of the retinoid acid receptor (RAR) signaling pathway - cell viability counter screen (AID 1159551); further: nearly all actives have a fitted effect of over 35% in size
Procedure, shortened: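 C3RL4 RARE-luciferase cells, 1,000/well, incubated overnight, then dosed with compound plus 1 uM retinol (final). After 6 hr at 37 C, viability read by CellTiter-Glo ATP luminescence following 30 min at room temperature.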

[3] = qHTS assay to identify small molecule antagonists of the retinoic acid receptor (RAR) signaling pathway (AID 1159552; further: nearly all actives have a fitted effect of over 50% in size)
Procedure, shortened: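 Retinol signaling pathway inhibitors screened in C3RL4 RARE-luciferase reporter cells seeded overnight at 37 C, then compounds added with 1 uM (final) retinol as pathway substrate. After 6 hr at 37 C, luciferase luminescence read after 30 min at room temperature.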

[4] = qHTS assay to identify small molecule agonists of the retinoic acid receptor (RAR) signaling pathway (AID 1159553); settings: C3RL4 RARE luciferase reporter, agonist, 6 h; activation: at 73.3 µM (top of the series)
Procedure, shortened: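 C3RL4 RARE-luciferase cells were seeded at 1,000/well and grown overnight at 37 C, then exposed to compounds for 6 hr at 37 C, 5% CO2. Luciferase reagent was added and luminescence was read after 30 min at room temperature.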

[5] = target: Luciferin 4-monooxygenase (Photinus pyralis) (UniProt P08659); experiment: qHTS assay to identify small molecule inhibitors of firefly luciferase (AID 1224835); further: nearly all actives have a fitted effect of over 25% in size
Procedure, shortened: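 Quantitative HTS format; KM concentrations of both substrates. Purified P. pyralis FLuc activity quantified from luminescence images.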

[6] = qHTS assay to identify small molecule agonists of the constitutive androstane receptor (CAR) signaling pathway - cell viability counter screen (AID 1224836); further: nearly all actives have a fitted effect of over 45% in size
Procedure, shortened: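 HepG2 cells stably carrying hCAR and a CYP2B6-2.2kb reporter; 15-concentration compounds plus PK11195 (final 0.75 uM), 23 hr at 37 C/5% CO2. Viability read by CellTiter-Fluor fluorescence.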

[7] = qHTS assay to identify small molecule antagonists of the constitutive androstane receptor (CAR) signaling pathway - cell viability counter screen (AID 1224837); further: nearly all actives have a fitted effect of over 45% in size
Procedure, shortened: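 HepG2 cells stably carrying hCAR and CYP2B6-2.2kb reporter, stimulated with 50 nM CITCO and compounds at 15 concentrations for 23 h at 37 C. Viability measured by CellTiter-Fluor fluorescence.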

[8] = qHTS assay to identify small molecule antagonists of the estrogen related receptor signaling pathway with the pleiotropic PPARgamma coactivator (PGC) from Tox21 10K library - cell viability counter screen (AID 1224840; active means well fitted cell-killing curve with a large enough effect in the repeat runs, not every such curve was filed as active; further: nearly all actives have a fitted effect of over 40% in size)
Procedure, shortened: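 PGC/ERR cells (2,000/well) plated 6 h, then compound-treated for 17.5 h at 37 C. Viability measured by CellTiter-Fluor fluorescence after 30 min at 37 C, multiplexed with the pathway assay.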

[9] = qHTS assay to identify small molecule antagonists of the estrogen related receptor signaling pathway with the pleiotropic PPARgamma coactivator (PGC) from Tox21 10K library (AID 1224841; call rule not given here; further: actives are mostly falling curves and most rising ones were filed inactive; nearly all actives have a fitted effect of over 50% in size)
Procedure, shortened: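 PGC/ERR cell line, 2,000 cells/well, pre-incubated 6 hours at 37 C, then exposed to compounds for 18 hours at 37 C; luciferase read with One-Glo luminescence after 30 min at room temperature.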

[10] = qHTS assay to identify small molecule agonists of the estrogen related receptor signaling pathway with the pleiotropic PPARgamma coactivator (PGC) from Tox21 10K library (AID 1224842); further: nearly all actives have a fitted effect of over 15% in size
Procedure, shortened: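 PGC/ERR reporter cells (NTP line) were seeded 2,000 per well, rested 6 h at 37 C/5% CO2, then pin-dosed with compounds in DMSO for 18 h at 37 C; luciferase read by One-Glo luminescence after 30 min at room temperature.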

[11] = target: Thyrotropin receptor (Homo sapiens) (UniProt P16473); experiment: qHTS assay to identify small molecule agonists of the thyroid stimulating hormone receptor (TSHR) signaling pathway (AID 1224843; calls by dose curve; further: nearly all actives have a fitted effect of over 45% in size)
Procedure, shortened: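 TSHR-expressing HEK293 cells (800 per well) were exposed to compounds for 30 min at room temperature. cAMP was then detected by HTRF competition with cAMP-d2 and anti-cAMP cryptate, read after 1 h at room temperature. Fifteen concentrations, triplicate.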

[12] = qHTS assay to identify small molecule agonists of the hypoxia (HIF-1) signaling pathway - cell viability counter screen (AID 1224844; calls by dose curve; further: nearly all actives have a fitted effect of over 50% in size)
Procedure, shortened: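 HRE-bla ME-180 cells, 2,000/well in 0.5% dialyzed FBS medium, treated 17 h at 37C with compounds. Viability read in the same wells as the bla reporter, by CellTiter-Glo luminescence after 30 min at room temperature.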

[13] = qHTS assay to identify small molecule agonists of H2AX (AID 1224845; active means well fitted activation curve with a large enough effect in the signal ratio in the repeat runs, not every such curve was filed as active; the % refers to the signal ratio)
Procedure, shortened: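 Wild-type CHO-K1 cells plated overnight, then exposed 3 hr at 37C to compounds at 15 concentrations (0.76% DMSO). Lysed, then HTRF anti-pH2AX(S139)-cryptate/anti-H2AX-d2 detection after 24 hr at room temperature; emissions 665 and 620 nm.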

[14] = qHTS assay to identify small molecule agonists of the hypoxia (HIF-1) signaling pathway (AID 1224846; active means well fitted activation curve with a large enough effect in the signal ratio in the repeat runs, not every such curve was filed as active; the % refers to the signal ratio)
Procedure, shortened: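 HRE-bla ME-180 beta-lactamase reporter cells in medium with 0.5% dialyzed FBS, pre-incubated 5 h then exposed to compounds 17 h at 37C, 5% CO2; reporter induction read with CCF4-AM FRET substrate.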

[15] = qHTS assay to identify small molecule antagonists of the estrogen related receptor (ERR) signaling pathway from Tox21 library (AID 1224848); further: nearly all actives have a fitted effect of over 50% in size
Procedure, shortened: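 Cells: ERR line, 2,000/well; 6 h preincubation 37 C/5% CO2. Cpd in DMSO via pin tool; 18 h, 37 C. ONE-Glo, 30 min RT, luminescence.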

[16] = target: Nuclear receptor subfamily 1 group I member 3 (Homo sapiens) (UniProt Q14994); experiment: qHTS assay to identify small molecule antagonists of the constitutive androstane receptor (CAR) signaling pathway (AID 1224838); further: nearly all actives have a fitted effect of over 40% in size
Procedure, shortened: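 HepG2 cells stably carrying hCAR and a CYP2B6-2.2kb luciferase reporter, seeded 4 hrs before compound (15 concentrations). Stimulated with 50 nM CITCO for 24 hr at 37 C. ONE-Glo luminescence read after 30 min at room temperature.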

[17] = qHTS assay to identify small molecule agonists of H2AX - cell viability counter screen (AID 1224847; calls by dose curve; further: top concentration of the series differs between compounds; nearly all actives have a fitted effect of over 30% in size)
Procedure, shortened: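 CHO-K1 cells plated overnight at 37C, then exposed 3 h at 37C to compounds at 15 concentrations (0.76% DMSO final). Viability by CellTiter-Glo luminescence after 30 min at room temperature.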

[18] = qHTS assay to identify small molecule agonists of the estrogen related receptor (ERR) signaling pathway from Tox21 library (AID 1224849; calls by dose curve; further: nearly all actives have a fitted effect of over 15% in size)
Procedure, shortened: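 ERR reporter cells (NTP line) pre-incubated 6 hours at 37 C, then exposed to compounds for 18 hours at 37 C. ONE-Glo luciferase luminescence was read after 30 minutes at room temperature.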

[19] = qHTS assay to identify small molecule antagonists of the estrogen related receptor (ERR) signaling pathway from Tox21 library - cell viability counter screen (AID 1224834); further: nearly all actives have a fitted effect of over 30% in size
Procedure, shortened: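 ERR reporter cells, 2,000 per well, rested 6 h, then exposed to compound in DMSO for 17.5 hours at 37 C. Viability read as fluorescence after 30 min with CellTiter-Fluor.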

[20] = target: Nuclear receptor subfamily 1 group I member 3 (Homo sapiens) (UniProt Q14994); experiment: qHTS assay to identify small molecule agonists of the constitutive androstane receptor (CAR) signaling pathway (AID 1224839); further: nearly all actives have a fitted effect of over 15% in size
Procedure, shortened: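 HepG2 cells stably co-transfected with hCAR and a CYP2B6-2.2kb luciferase reporter; compounds at 15 concentrations with 0.75 uM PK11195 present. After 24 hr at 37 C, luciferase read by ONE-Glo luminescence.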
On the % scale 0 is the no-effect control and ±100 the full control effect.

Sequence of Luciferin 4-monooxygenase (Photinus pyralis) (P08659 whole entry, looked up): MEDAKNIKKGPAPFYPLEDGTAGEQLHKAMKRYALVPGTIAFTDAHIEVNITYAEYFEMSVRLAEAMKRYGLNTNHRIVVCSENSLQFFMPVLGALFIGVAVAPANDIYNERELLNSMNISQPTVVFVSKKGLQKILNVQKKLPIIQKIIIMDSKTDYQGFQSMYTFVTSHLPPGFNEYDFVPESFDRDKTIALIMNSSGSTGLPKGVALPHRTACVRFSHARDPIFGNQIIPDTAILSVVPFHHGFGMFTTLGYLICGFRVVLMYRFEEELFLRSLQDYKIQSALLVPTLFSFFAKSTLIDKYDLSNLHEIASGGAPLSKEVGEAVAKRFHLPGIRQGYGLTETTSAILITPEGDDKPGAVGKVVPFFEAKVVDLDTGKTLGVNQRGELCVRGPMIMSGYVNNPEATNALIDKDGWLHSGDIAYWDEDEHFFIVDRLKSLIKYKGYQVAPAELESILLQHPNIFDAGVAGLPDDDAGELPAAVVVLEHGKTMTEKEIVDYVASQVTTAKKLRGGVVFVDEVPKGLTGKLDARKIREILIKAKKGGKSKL
Sequence of Thyrotropin receptor (Homo sapiens) (P16473 whole entry, looked up): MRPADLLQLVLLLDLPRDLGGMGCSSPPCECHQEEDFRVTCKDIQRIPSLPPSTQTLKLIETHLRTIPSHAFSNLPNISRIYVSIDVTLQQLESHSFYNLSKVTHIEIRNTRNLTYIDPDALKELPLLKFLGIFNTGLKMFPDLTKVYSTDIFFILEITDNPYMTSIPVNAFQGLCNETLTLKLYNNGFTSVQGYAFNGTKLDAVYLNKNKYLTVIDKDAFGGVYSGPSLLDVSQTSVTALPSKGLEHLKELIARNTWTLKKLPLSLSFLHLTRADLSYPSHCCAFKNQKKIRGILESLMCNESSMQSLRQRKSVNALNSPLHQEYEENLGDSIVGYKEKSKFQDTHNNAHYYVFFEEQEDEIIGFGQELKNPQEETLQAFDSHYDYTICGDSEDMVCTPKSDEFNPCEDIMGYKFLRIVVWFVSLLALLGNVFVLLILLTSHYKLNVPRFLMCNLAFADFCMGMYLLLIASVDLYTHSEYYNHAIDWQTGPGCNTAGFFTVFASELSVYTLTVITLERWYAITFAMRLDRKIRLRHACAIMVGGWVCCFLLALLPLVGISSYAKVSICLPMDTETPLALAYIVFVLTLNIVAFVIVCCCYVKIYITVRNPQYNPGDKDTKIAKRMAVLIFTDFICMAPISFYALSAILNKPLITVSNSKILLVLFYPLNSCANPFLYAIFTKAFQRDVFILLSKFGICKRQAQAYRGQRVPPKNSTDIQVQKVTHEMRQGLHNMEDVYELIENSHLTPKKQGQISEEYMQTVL
Sequence of Nuclear receptor subfamily 1 group I member 3 (Homo sapiens) (Q14994 whole entry, looked up): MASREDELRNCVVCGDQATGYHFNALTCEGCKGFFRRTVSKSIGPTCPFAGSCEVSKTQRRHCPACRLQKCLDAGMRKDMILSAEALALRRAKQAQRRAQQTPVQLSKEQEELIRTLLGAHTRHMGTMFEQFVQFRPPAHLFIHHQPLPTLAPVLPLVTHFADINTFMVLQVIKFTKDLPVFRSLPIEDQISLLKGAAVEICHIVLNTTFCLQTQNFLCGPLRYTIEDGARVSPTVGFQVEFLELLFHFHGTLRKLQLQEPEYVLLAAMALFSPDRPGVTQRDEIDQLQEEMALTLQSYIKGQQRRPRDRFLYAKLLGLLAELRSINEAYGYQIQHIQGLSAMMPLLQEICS

CC(=O)Nc1ncc([N+](=O)[O-])s1
inactive: outcome [1] | outcome [2] | Potency [3] | Potency [4] | Potency [5] | outcome [6] | Potency [7] | outcome [8] | Potency [9] | outcome [10] | outcome [11] | outcome [12] | outcome [13] | outcome [14] | Potency [15]

COc1cccc2sc(N)nc12
inactive: outcome [1] | outcome [2] | Potency [3] | Potency [4] | Potency [5] | outcome [6] | Potency [7] | Potency [16] | outcome [8] | Potency [9] | outcome [10] | outcome [11] | outcome [12] | outcome [13] | outcome [14] | Potency [17] | Potency [15] | outcome [18]

CC(C)COC(=O)CCCCC(=O)OCC(C)C
inactive: outcome [1] | outcome [2] | Potency [3] | Potency [4] | Potency [19] | outcome [6] | Potency [7] | outcome [8] | outcome [12] | outcome [13] | outcome [14] | Potency [17]

Nc1cc(C(=O)O)ccc1Cl
inactive: outcome [1] | outcome [2] | Potency [3] | Potency [4] | Potency [19] | outcome [6] | Potency [7] | outcome [12] | Potency [17]

CC(=O)OC[C@H]1O[C@@H](OC(C)=O)[C@H](OC(C)=O)[C@@H]1OC(C)=O
inactive: outcome [1] | outcome [2] | Potency [3] | Potency [4] | Potency [5] | outcome [6] | Potency [7] | Potency [20] | outcome [8] | Potency [9] | outcome [10] | outcome [11] | outcome [12] | outcome [14] | Potency [17] | Potency [15] | outcome [18]

SCCSCCS
inactive: outcome [1] | outcome [2] | Potency [3] | Potency [4] | Potency [19] | outcome [6] | Potency [7] | outcome [8] | outcome [11] | outcome [12] | outcome [13] | outcome [14]

CCC(C)N (stereo not drawn)
inactive: outcome [1] | outcome [2] | Potency [3] | Potency [4] | Potency [19] | outcome [6] | Potency [7] | outcome [8] | outcome [12] | outcome [14] | Potency [17]

COC(/C=C(\C)CCC=C(C)C)OC
inactive: outcome [1] | outcome [2] | Potency [3] | Potency [4] | Potency [19] | outcome [6] | Potency [7] | outcome [8] | outcome [11] | outcome [12] | outcome [13] | outcome [14] | Potency [17]

O=C(O)Cc1cccc(-c2cc(CCCCCCc3ccc(O[C@H]4O[C@H](CO)[C@@H](O)[C@H](O)[C@@H]4O)c(-c4cccc(CC(=O)O)c4)c3)ccc2O[C@H]2O[C@H](CO)[C@@H](O)[C@H](O)[C@@H]2O)c1
inactive: activity change, negative = cytotoxicity [1] 12.1% [at 0.29 µM] | activity change, negative = cytotoxicity [2] -1.44% [at 0.349 µM] | activity, negative = inhibition [3] -0.764% [at 0.349 µM] | activation [4] 0.783% [at 0.756 µM] | activity change, negative = inhibition [5] 2.97% [at 0.435 µM] | viability change, negative = cytotoxic [6] 5.82% [at 0.349 µM] | activity change, negative = cytotoxicity [7] 5.71% [at 0.349 µM] | viability change, negative = cytotoxic [8] -0.865% [at 0.349 µM] | activation (H2AX phosphorylation) [13] 0.108% [at 0.582 µM] | activation [14] -0.541% [at 0.291 µM] | activity change, negative = cytotoxicity [17] -1.18% [at 0.582 µM]
